Source: PubChem (several laboratories)
Compounds with a hit are over-represented: about 4.7% of the library has one in this group of screens.
Cav32 inh: inhibitors of human Cav3.2 T-type calcium channel; Cav3.2-expressing cells, Fluo-4 calcium fluorescence FDSS; active compounds read low; B-score at 10 µM; actives 4% (n = 100,000); AID 449739;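 active means single-dose well whose peak fluorescence ratio is a statistical outlier from its plate by either plate-standardised score or position-corrected B-score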
PTK2B oligo ant: Pyk2 (human) oligomerization antagonism | Q14289 | Q293 cells, Pyk2 FERM NanoBiT luminescence; active compounds read low | z-score (the deposit names both 25 µM and 10 µM) | actives 0.83% (n = 99,000);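 active means Z-score of -3 or lower, scaled per plate to the spread of control and sample wells; inactive means z-score above -3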;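 further: negative z-score means lost luminescence so less FERM oligomerization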
Target sequence (Q14289 whole entry, looked up): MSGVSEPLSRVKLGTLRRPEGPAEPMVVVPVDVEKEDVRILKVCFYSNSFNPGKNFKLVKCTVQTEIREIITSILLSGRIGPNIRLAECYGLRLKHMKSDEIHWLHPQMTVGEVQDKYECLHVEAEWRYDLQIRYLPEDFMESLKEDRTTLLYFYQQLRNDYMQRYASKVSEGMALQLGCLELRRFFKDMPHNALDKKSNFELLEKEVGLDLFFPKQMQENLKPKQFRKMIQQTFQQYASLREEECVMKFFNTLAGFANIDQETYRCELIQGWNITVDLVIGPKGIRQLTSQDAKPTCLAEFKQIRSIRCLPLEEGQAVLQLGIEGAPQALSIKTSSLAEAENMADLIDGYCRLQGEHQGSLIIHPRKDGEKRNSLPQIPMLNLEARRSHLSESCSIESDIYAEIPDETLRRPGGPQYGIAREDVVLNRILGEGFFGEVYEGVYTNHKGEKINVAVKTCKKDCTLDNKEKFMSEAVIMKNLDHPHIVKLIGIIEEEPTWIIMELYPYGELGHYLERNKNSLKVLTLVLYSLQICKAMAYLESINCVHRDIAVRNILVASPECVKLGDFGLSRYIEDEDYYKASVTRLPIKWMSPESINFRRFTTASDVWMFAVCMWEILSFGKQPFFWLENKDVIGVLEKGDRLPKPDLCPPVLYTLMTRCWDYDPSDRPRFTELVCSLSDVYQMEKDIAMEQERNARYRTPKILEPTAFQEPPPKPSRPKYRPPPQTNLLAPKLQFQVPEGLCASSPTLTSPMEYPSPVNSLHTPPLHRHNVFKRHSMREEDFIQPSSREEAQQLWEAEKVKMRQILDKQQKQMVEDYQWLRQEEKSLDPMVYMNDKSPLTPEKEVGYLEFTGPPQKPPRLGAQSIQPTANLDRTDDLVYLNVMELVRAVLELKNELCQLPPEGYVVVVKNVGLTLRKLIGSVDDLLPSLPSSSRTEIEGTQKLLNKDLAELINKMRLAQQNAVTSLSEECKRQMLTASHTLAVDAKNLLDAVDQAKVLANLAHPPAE
sdo1 growth: compounds rescuing growth of sdo1-depleted yeast, bone marrow failure model; actives 0.21% (n = 140,000); S. cerevisiae sdo1-depleted JHY4D growth rescue, OD600 30 h; active compounds read high; pdr5 snq2 efflux-pump mutant strain; z-score at 10 µM;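 active means z-score above 3 at both the 24 hr and the 30 hr optical density reads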
PLK1 inh: blocks human PLK1 kinase activity; P53350; recombinant PLK1 kinase, TR-FRET peptide phosphorylation; inhibition, % at 10 µM; actives 0.53% (n = 97,000);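 active means inhibition of 50% or more in the single-concentration screen; inactive means inhibition below 50%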
DAT uptake mod: human DAT dopamine uptake with cocaine, either direction. Q01959. LLC-PK1 hDAT cells, [14C]-dopamine uptake with cocaine IC80; actives deviate in either direction. B-score at 10 µM. actives 1.3% (n = 110,000);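 active means Z score or B-score, a plate-position-corrected score, falls beyond the plate's 99.7% confidence bounds, in either direction; inactive means both scores lie inside the 99.7% bounds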
PLK1 PBD inh: inhibitors of human Plk1 polo box domain binding | inhibition, %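 (tested at about 20 µM)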 | P53350 | actives 0.13% (n = 97,000) | AID 693 | Plk1 PBD phosphopeptide binding, fluorescence polarization; in the data active means inhibition above about 34%, passing the limit was not always enough
Large screens that a line does not name were inactive.

COc1ccc2c(c1)C1(Nc3ccccc3-c3nc4ccccc4n31)C(=O)N2C (stereo not given)	PTK2B oligo ant -3.1
Cc1nn(Cc2c(Cl)cccc2Cl)c(C)c1NC(=O)c1sc2ccccc2c1Cl	none
Cc1ccc(S(=O)(=O)NCCNc2ccc([N+](=O)[O-])cc2C(F)(F)F)cc1	none
CCCCCCCCN1[C@@H](CC(=O)OCC)c2cc(C(F)(F)F)ccc2S1(=O)=O	Cav32 inh -4.2 (no result: PTK2B oligo ant, sdo1 growth, PLK1 inh, PLK1 PBD inh)
CC1C/C(=N/O)C(C)CN1 (stereo not given)	PLK1 inh 53
COc1ccccc1-c1nnc(SCC(=O)Nc2ccc(Cl)cc2Cl)o1	none (no result: PLK1 inh, PLK1 PBD inh)
Cc1cccc(CC(Cc2nc3ccccc3[nH]2)c2nc3ccccc3[nH]2)c1 (stereo not given)	Cav32 inh -7.1
Cc1c(-c2nnc(SCC(=O)O)n2-c2ccccc2Br)nnn1-c1ccccc1	none (no result: Cav32 inh, PTK2B oligo ant, PLK1 inh, DAT uptake mod, PLK1 PBD inh)
CCOc1ccc(N(CC(=O)NC2CCCC2)C(=O)CSc2nnc(COc3ccccc3)o2)cc1	Cav32 inh -5.37
CC1(C)N=C(SCC(=O)Nc2ccccc2)C(c2ccc(Cl)cc2)=N1	Cav32 inh -6.7
O=C1NC(=S)N/C1=C/c1cc([N+](=O)[O-])ccc1O	DAT uptake mod -2.1
Cc1cc(/C=N/NC(=O)c2ccncc2)c(C)n1-c1ccccc1	none (no result: Cav32 inh, PTK2B oligo ant, PLK1 inh, DAT uptake mod, PLK1 PBD inh)
O=C(NC1CCCCC1)c1sc(=S)n2c1[nH]c(=O)c1ccccc12	Cav32 inh -6.3, PTK2B oligo ant -3
CCOC(=O)N1CCN(S(=O)(=O)c2ccc(C(=O)Nc3ccc4c(c3)C(=O)NC4=O)cc2)CC1	none (no result: Cav32 inh, PLK1 inh, DAT uptake mod, PLK1 PBD inh)
CN(C)S(=O)(=O)c1cccc(NC(=O)CCNC(=O)c2ccccc2Cl)c1	none (no result: Cav32 inh, PTK2B oligo ant, PLK1 inh, DAT uptake mod, PLK1 PBD inh)
CCOC(=O)Cn1c(=NC(=O)CSC(C)=O)sc2ccccc21	Cav32 inh -9.42 (no result: PTK2B oligo ant, PLK1 inh, PLK1 PBD inh)
O=C(CN(C(=O)CSc1nnc(COc2ccccc2)o1)c1ccc(F)cc1)NC1CCCC1	none
CC(=O)N/N=C/c1ccc(OCCOc2ccc(Br)cc2)cc1	none (no result: Cav32 inh, PLK1 inh, DAT uptake mod, PLK1 PBD inh)
CCN(CC)S(=O)(=O)c1ccc(NC(=O)COC(=O)c2ccc(Br)o2)cc1	Cav32 inh -4.7
COc1ccc(C(=O)Nc2cc(C)c3c(=O)oc4ccccc4c3n2)cc1	none (no result: PTK2B oligo ant)
Cc1ccccc1C(=O)/C=C1/c2ccccc2CC(C)(C)N1C	Cav32 inh -3.9
CCC(=O)N1CCN(c2nc3ccccc3s2)CC1	none
Cc1nc2sc(C(c3ccccc3)N3CC(C)OC(C)C3)c(O)n2n1 (stereo not given)	none
CC(C)[C@H](CO)Nc1nc(Nc2ccc(Cl)c(C(=O)O)c2)c2ncn(C(C)C)c2n1	none (no result: PTK2B oligo ant, sdo1 growth, PLK1 inh, PLK1 PBD inh)
Cc1ccc(N2C(=O)CC(Sc3nc4ccccc4o3)C2=O)cc1Cl (stereo not given)	DAT uptake mod -7.2
CCOc1ccc(S(=O)(=O)NCc2ccncc2)cc1	DAT uptake mod -2.73
COc1ccc(-c2cnc(SCC(=O)Nc3nc(C(C)(C)C)cs3)n2Cc2ccco2)cc1	Cav32 inh -5.7
C1CCN(CCCNC2C3CC4CC(C3)CC2C4)C1 (stereo not given)	none (no result: Cav32 inh, PTK2B oligo ant, PLK1 inh, DAT uptake mod, PLK1 PBD inh)
CCOC(=O)COc1ccc(S(=O)(=O)NCc2ccco2)cc1	none
CCOc1cc(S(=O)(=O)NCc2ccc3c(c2)OCO3)c(C)cc1C	Cav32 inh -6.2
C=C1[C@@H](OC(C)=O)CC[C@]2(C)[C@@H]1C[C@@H]1C[C@H](OC(C)=O)C(C)=C([C@@H](OC(C)=O)[C@@H]2OC(C)=O)C1(C)C	none (no result: PTK2B oligo ant, sdo1 growth, PLK1 inh, PLK1 PBD inh)
COc1ccccc1C(c1nnnn1Cc1ccccc1)N1CCN(c2nc3ccccc3s2)CC1 (stereo not given)	Cav32 inh -4.2, PTK2B oligo ant -3.8 (no result: PLK1 inh, PLK1 PBD inh)
Cc1nn(Cc2ccc(Cl)cc2Cl)c(C)c1NC(=O)c1sc2ccccc2c1Cl	none
Cc1c(Cl)c([N+](=O)[O-])nn1CC(=O)NC12CC3CC(CC(C3)C1)C2	Cav32 inh -3.8
CCOc1ccc(OCCSc2nnnn2-c2ccccc2)cc1	PTK2B oligo ant -4.1
CCc1ccc(C(C(=O)NC2CCCC2)N(C(=O)/C=C/C(=O)Nc2cc(C)on2)c2ccccc2C)cc1 (stereo not given)	none (no result: Cav32 inh, PTK2B oligo ant, PLK1 inh, DAT uptake mod, PLK1 PBD inh)
O=C(/C=C/c1cccc([N+](=O)[O-])c1)NCCSc1ccccc1	Cav32 inh -3.74
Cc1ccccc1Nc1nc(CSc2nnnn2-c2ccccc2)cs1	DAT uptake mod -8
Cc1ccc(C(c2nnnn2CCc2ccccc2)N2CCSCC2)cc1 (stereo not given)	none (no result: Cav32 inh, DAT uptake mod)
Cc1ccc(Nc2nc(CSc3nnc(-c4ccc(F)cc4)n3C)cs2)cc1	none (no result: Cav32 inh, PTK2B oligo ant, PLK1 inh, DAT uptake mod, PLK1 PBD inh)
NS(=O)(=O)c1cccc(NC(=O)COC(=O)C2(c3cccc(F)c3)CCCC2)c1	none (no result: Cav32 inh, PTK2B oligo ant, PLK1 inh, DAT uptake mod, PLK1 PBD inh)
CC1CN(Cc2nc3c(c(=O)[nH]c(=O)n3C)n2CCN2CCOCC2)CC(C)O1 (stereo not given)	none
COc1ccc(C(CC(=O)Nc2ccc(F)cc2)c2ccccc2)cc1 (stereo not given)	Cav32 inh -6.2
CCCSC1=C(C#N)C(c2ccc(OC)cc2)C2=C(CC(C)(C)CC2=O)N1 (stereo not given)	none (no result: PLK1 inh, PLK1 PBD inh)
CCn1c2ccccc2c2cc(NC(=O)CSc3nnc(-c4ccccc4OC)n3N)ccc21	DAT uptake mod 2.8
